Sampled rows, rich in hits. Any-hit rate of the full collection: about 12%.
SARS PLP yeast: qHTS of Yeast-based Assay for SARS-CoV PLP | S. cerevisiae expressing SARS-CoV PLpro, growth rescue | AID 485353, 2010 | Potency, µM (doses to about 32.9 µM), hits mostly activators | hit rate 0.19% among 330,000; calls by dose curve; note: nearly all actives have a fitted effect of over 55% in size
Sm TGR inh: qHTS Assay for the Inhibitors of Schistosoma Mansoni Peroxiredoxins. Schistosoma mansoni thioredoxin glutathione reductase (TGR), Q962Y6. purified TGR, DTNB reduction, TNB absorbance 405 nm. Potency, µM (series often up to 114 µM), actives largely listed as inhibitors. hit rate 3% among 360,000. AID 485364, 2010; note: nearly all actives have a fitted effect of over 60% in size
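TGR 20 nM + NADPH 100 uM (dispensed conc.), cpd preinc 15 min RT; start with NADPH (500 uM addition) then DTNB (15 mM addition). Kinetic TNB absorbance, 405 nm filter. Four-parameter Hill fit across titration.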
Pf growth 48h: Primary qHTS for delayed death inhibitors of the malarial parasite plastid, 48 hour incubation | hit rate 5.9% among 310,000 | Potency, µM (doses to about 28.7 µM), actives largely listed as inhibitors | P. falciparum luciferase growth in erythrocytes, 48 h | AID 504832, 2011
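A one-generation exposure of luciferase-tagged malaria parasites in RPMI 1640/Albumax erythrocyte culture, 37 C and 5% CO2. Inhibition is inferred from decreased luminescence after adding detection reagent.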
Pf growth 96h: Primary qHTS for delayed death inhibitors of the malarial parasite plastid, 96 hour incubation; P. falciparum luciferase reporter growth, 96 h; Potency, µM (highest dose often 28.7 µM), hits mostly inhibitors; hit rate 6.9% among 320,000
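Parasite growth measured via integrated firefly luciferase reporter in P. falciparum. Infected erythrocytes at 2% hematocrit, 0.05% parasitemia final were treated 96 hours at 37 C under 5% CO2, and luminescence was read.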
A number is an active result; [ ] = another dose, or the depositor's remark. Unless noted, calls come from the whole dose curve; as a rule, active = well fitted curve in the direction sought with a large enough effect; inconclusive = small, poorly fitted or top-dose-only effect, or another doubt; inactive = no such curve, though single readings can be large; an effect the other way counts as inactive or inconclusive.

CCOc1ccc(CSCCNC(=S)Nc2ccc(OC)cc2)cc1 was read as SARS PLP yeast inactive, Sm TGR inh inactive, Pf growth 48h 8.28µM and Pf growth 96h inconclusive.
`COc1ccc(NC(=O)CC2C(=O)N(Cc3cccs3)C(=S)N2C(C)C)cc1` (centres undefined) gave SARS PLP yeast inactive, Sm TGR inh inactive, Pf growth 48h 2.62µM and Pf growth 96h inactive[5.75 µM].
Screening O=C1CC(c2ccccc2)Cc2[nH]c(=O)c(C(=O)Nc3ccc(OC(F)(F)F)cc3)cc21 (centres undefined) returned Sm TGR inh inactive.
Screening CCc1ccc(NC(=O)COC(=O)c2nc3nc(C)cc(C)n3n2)cc1 returned SARS PLP yeast inactive, Sm TGR inh inactive, Pf growth 48h inactive and Pf growth 96h inactive.
`COc1ccccc1CNC(=O)CN(c1ccc(C)cc1)S(=O)(=O)c1c(C)noc1C` gave SARS PLP yeast inactive, Sm TGR inh inactive, Pf growth 48h inconclusive and Pf growth 96h inactive.
COC(=O)c1ccccc1NC(=O)COC(=O)c1ccccc1N=Nc1ccc(N(C)C)cc1 was read as SARS PLP yeast inactive, Sm TGR inh inactive, Pf growth 48h inconclusive and Pf growth 96h 9.28µM.
`COC(=O)CSc1ccnc2cc(Cl)ccc12` gave SARS PLP yeast inactive, Sm TGR inh inactive, Pf growth 48h inactive and Pf growth 96h inactive.
`CC(C)CNC(=S)Nc1ccc(Oc2ccccc2)cc1` gave SARS PLP yeast inactive, Sm TGR inh inactive, Pf growth 48h inactive and Pf growth 96h 5.2µM.
For COc1ccc(C2C(C#N)=C(N)N(c3cccnc3)C3=C2C(=O)CCC3)cc1Cn1cc([N+](=O)[O-])cn1 (centres undefined) the results were SARS PLP yeast inactive, Sm TGR inh inactive, Pf growth 48h inconclusive and Pf growth 96h inconclusive.
Screening C=Cc1ccc(Cn2c(=O)n(CCCOC)c(=O)c3sccc32)cc1 returned SARS PLP yeast inactive, Sm TGR inh inactive, Pf growth 48h inactive and Pf growth 96h inconclusive.
Screening Cc1cc(=O)[nH]c(N/N=C/c2ccc(Cl)cc2Cl)n1 returned SARS PLP yeast inactive, Sm TGR inh inactive, Pf growth 48h inactive and Pf growth 96h inconclusive.
`COc1ccc(C(=O)c2cn(CC(=O)Nc3cc(C)ccc3C)c3nc(C)ccc3c2=O)cc1` gave Sm TGR inh inactive.
`Cc1ccc(-c2nc(N)c3c(-c4ccc(C)cc4)nn(C(C)(C)C)c3n2)cc1` gave SARS PLP yeast inactive, Sm TGR inh inactive, Pf growth 48h inactive and Pf growth 96h inconclusive.
Screening COc1cc2c(cc1OC)C(c1cccs1)N(C(=O)c1ccc(S(=O)(=O)N(C)C)cc1)CC2 (centres undefined) returned SARS PLP yeast inactive, Sm TGR inh inactive, Pf growth 48h 10µM and Pf growth 96h 13µM.
`O=[N+]([O-])c1cc(C(F)(F)F)ccc1NC1CCN(Cc2ccccc2)CC1` gave SARS PLP yeast inactive, Sm TGR inh inactive, Pf growth 48h 7.38µM and Pf growth 96h inactive.
Screening Cc1cc(C)c(NC(=O)Cn2nnc(C(=O)NCc3ccc4c(c3)OCO4)c2N)c(C)c1 returned SARS PLP yeast inactive, Sm TGR inh inactive, Pf growth 48h inactive and Pf growth 96h 15µM.
O=C(NCC(O)c1ccccc1)c1ccc(Cl)c(S(=O)(=O)N2CCCC2)c1 (centres undefined) was read as SARS PLP yeast inactive, Sm TGR inh inactive, Pf growth 48h 9.28µM and Pf growth 96h inconclusive.
Screening CCOC(=O)N1CCN(C(=O)c2ccc3c(c2)N(Cc2ccccc2)CCS3)CC1 returned SARS PLP yeast inactive, Sm TGR inh inactive, Pf growth 48h inconclusive and Pf growth 96h 12µM.
COc1ccc(CN2CCCCC2c2cccnc2)cc1C (centres undefined) was read as SARS PLP yeast inactive, Sm TGR inh inactive, Pf growth 48h 13.1µM and Pf growth 96h inactive.
Screening Cc1cc(N(CCO)Cc2ccccc2)n2nc(-c3ccc(C(C)(C)C)cc3)nc2n1 returned Sm TGR inh inactive.
CN(CC(=O)Nc1ccc(Cl)cc1)C(=O)c1cccc(S(=O)(=O)N(C)C)c1 was read as SARS PLP yeast inactive, Sm TGR inh inactive, Pf growth 48h inconclusive and Pf growth 96h 10µM.
`Nc1cc(-c2ccccc2)nn1S(=O)(=O)c1ccc(F)cc1` gave SARS PLP yeast inactive, Sm TGR inh inactive and Pf growth 96h 10µM.
`COc1cccc(CN2CCNC(=O)C2CC(=O)O)c1OC` (centres undefined) gave SARS PLP yeast inactive, Sm TGR inh 40µM, Pf growth 48h inactive and Pf growth 96h inactive.
Screening CCOC(=O)c1c(NC(=O)COC(=O)c2ccc(NC(=O)CC#N)cc2)sc(C(=O)NC)c1C returned SARS PLP yeast inactive, Sm TGR inh inactive, Pf growth 48h 13µM and Pf growth 96h inactive.
For O=C(NCCc1ccccc1)c1cc(S(=O)(=O)N2CCOCC2)ccc1F the results were SARS PLP yeast inactive, Sm TGR inh inactive and Pf growth 48h inactive.
Screening O=C(Cc1cccs1)N1CCN(S(=O)(=O)c2ccccc2)CC1 returned SARS PLP yeast inactive, Sm TGR inh inactive, Pf growth 48h inactive and Pf growth 96h 13.1µM.
Screening O=C1c2ccccc2NC(c2ccc(Br)o2)N1O (centres undefined) returned SARS PLP yeast inactive, Sm TGR inh 11µM, Pf growth 48h inactive and Pf growth 96h inactive.
CCOc1ccc(S(=O)(=O)N2CCCCC2)cc1NC(=O)Cc1cccc(C(F)(F)F)c1 was read as SARS PLP yeast inactive, Sm TGR inh inactive, Pf growth 48h inconclusive and Pf growth 96h 9.3µM.
`O=C(c1cc(S(=O)(=O)N2CCOCC2)ccc1F)N(CCc1ccccc1)Cc1ccccc1` gave SARS PLP yeast inactive, Sm TGR inh inactive, Pf growth 48h 9.3µM and Pf growth 96h inconclusive.
Screening Cc1ccc(NC(=O)c2cc3c(CO)cnc(C)c3oc2=Nc2cccc(C(N)=O)c2)cc1 returned SARS PLP yeast inactive, Sm TGR inh inactive, Pf growth 48h inactive and Pf growth 96h inactive.
O=C(CSc1nnc(-c2ccccc2F)o1)N1CCCC1 was read as SARS PLP yeast inactive, Sm TGR inh inactive, Pf growth 48h inactive and Pf growth 96h inactive.
Screening CCOC(=O)c1c(NC(=O)CSc2cn(CCNC(=O)c3ccccc3F)c3ccccc23)sc2c1CCCC2 returned Sm TGR inh inactive.
`COc1ccc(OCC(=O)NCC(c2ccc(OC)cc2)N2CCCCC2)cc1` (centres undefined) gave SARS PLP yeast inactive, Sm TGR inh inactive, Pf growth 48h inconclusive and Pf growth 96h inactive.
For Cc1ccc(SC(CC(=O)c2ccc(F)cc2)C(=O)O)cc1 (centres undefined) the results were SARS PLP yeast inactive, Sm TGR inh 0.5µM and Pf growth 96h inconclusive.
`CCc1ccccc1N1C(=O)C(Cl)=C(N2CCOCC2)C1=O` gave SARS PLP yeast inactive, Sm TGR inh inactive, Pf growth 48h inactive and Pf growth 96h 1.5µM.
